In PubChem BioAssay (Tox21) one finds Potency data, which are given here for 40 compounds.

Activity calls are given as the source filed them. Entries that show only a call come without a potency. Calls come from the whole dose curve; as a rule, active = well fitted curve in the direction sought with a large enough effect in the repeat runs; inconclusive = weak or mixed curves; inactive = flat fitted curve, though single readings scatter.

The nature of the assay: qHTS assay to test for compound auto fluorescence at 460 nm (blue) in HEK293 cells (AID 720678). To be noted: blue autofluorescence 405/460 nm; series mostly up to 46 µM. The source says:
National Center for Advancing Translational Sciences [NCATS]
NIH Chemical Genomics Center [NCGC]
U.S. Environmental Protection Agency [EPA]
National Institutes of Environmental Health Sciences [NIEHS]
National Toxicology Program [NTP]
U.S. Food and Drug Administration [FDA]
Compound auto fluorescence often interferes with screening of the compound library against various biological targets and signaling pathways. Some of these compounds may have fluorophoric properties. Such properties may interfere with the assay outputs resulting in false positives and/or negatives. To decrease such complications and ensure the compound activities are relevant in terms of biological response, the Tox21 10K compound library was screened for auto fluorescence.
From the fluorophores used as reporter signals in our screening assays, the auto fluorescence equivalencies of compounds against three fluorophores have been evaluated: Triamterene, Fluorescein and Rose Bengal sodium for blue, green and red fluorescence, respectively. The fluorescence intensities were measured using Excitation/Emission wavelengths at 405/460nm, 485/535nm and 540/590nm for blue, green and red labels, respectively. This assay includes the blue fluorescence data.
Tox21 Assay Protocol Summary:
2,000 HEK293 cells in 5 uL of culture medium containing 10% dialyzed FBS per well were dispensed into black wall/clear bottom 1536-well plates using a Multidrop Combi Dispenser (Thermo Scientific). The assay plates were incubated for 4-5 hr at 37C to allow cell attachment to the well bottom, followed by the transfer of 23 nL compound or DMSO vehicle by a pintool work station (Kalypsys, San Diego, CA). After the assay plates were incubated overnight at 37C and 5% CO2, fluorescence intensities in the assay plates were measured by an Envision (PerkinElmer, Shelton, CT) plate reader using three labels for measuring blue, green and red fluorescence at […] 460, 535 and 590nm respectively.
(In qHTS, concentration-response curves come from the screen itself.)
Regarding `CCC1(CC)C(=O)NC(=O)N(C)C1=O`, the Potency entry is “inactive”.

For the compound `CC(C)[C@H]1C(=O)N2CCC[C@H]2[C@]2(O)O[C@](NC(=O)[C@@H]3C[C@@H]4c5cccc6[nH]cc(c56)C[C@H]4N(C)C3)(C(C)C)C(=O)N12`, the Potency entry was “inactive”.

With `C[C@@H]1[C@H](O)[C@@H](C)/C=C/C=C/CC/C=C/C=C/C=C/C=C/[C@H](O[C@H]2O[C@@H](C)[C@H](O)[C@@H](N)[C@H]2O)CC2O[C@](O)(C[C@@H](O)[C@H](O)CC[C@@H](O)C[C@@H](O)C[C@@H](O)CC(=O)O[C@H]1C)C[C@H](O)[C@H]2C(=O)O`, the Potency result was “inactive”.

With `C[C@]12CCC(=O)C[C@@H]1CC[C@@H]1[C@@H]2CC[C@@]2(C)[C@H]1CC[C@]2(C)O`, the Potency result was “inactive”.

Take `CCN(CC)CCO[C@H]1CC[C@@]2(C)C(=CC[C@@H]3[C@@H]2CC[C@]2(C)C(=O)CC[C@@H]32)C1`: the Potency result is “inactive”.

Regarding `CCN1C[C@]2(COC)[C@H](O)C[C@H](OC)[C@@]34[C@@H]5C[C@@]6(O)[C@H](OC(=O)c7ccccc7)[C@@H]5[C@@](OC(C)=O)([C@@H]([C@H](OC)[C@H]23)[C@@H]14)[C@@H](O)[C@@H]6OC`, the Potency result was “inactive”.

Turning to `CC(Cc1ccccc1)NC=O` (stereo not given), the Potency entry is “inactive”.

With `CC(=O)[C@H]1CC[C@H]2[C@@H]3CC[C@@H]4C[C@H](O)CC[C@]4(C)[C@H]3CC[C@]12C`, the Potency result is “inactive”.

Take `CCC(C)(S(=O)(=O)CC)S(=O)(=O)CC`: the Potency entry was “inactive”.

`CC(C)(C)c1ccc(O)cc1`: the Potency result is “inactive”.

`[S]=[Sb](=[S])[S][Sb](=[S])=[S]`: the Potency entry was “inactive”.

For the compound `[H+].[H+].[Hg+2].[O-]B([O-])[O-].[c-]1ccccc1`, the Potency result was “inactive”.

Consider `CCNC1(c2cccs2)CCCCC1=O` (stereo not given), for which the Potency entry is “inactive”.

For `CCCCCc1cc(O)c2c(c1)OC(C)(C)[C@@H]1CCC(C)=C[C@@H]21`, the Potency entry was “inactive”.

For the compound `CNC(=O)OCC[N+](C)(C)C`, the Potency result was “inactive”.

For `C[C@@H]1[C@@H]2Cc3ccc(O)cc3[C@@]1(C)CCN2CCc1ccccc1`, the Potency entry is “inactive”.

Regarding `CCCCCCC(=O)O[C@H]1CC[C@H]2[C@@H]3CC[C@H]4CC(=O)C=C(C)[C@]4(C)[C@H]3CC[C@]12C`, the Potency result was “inactive”.

`C=CCC1([C@@H](C)CCC)C(=O)NC(=O)NC1=O`: the Potency result is “inactive”.

On to `O=C1C=C2C=C[C@@H]3C[C@@]2(O1)[C@H]1CCCCN31`, for which the Potency result is “inactive”.

Regarding `C[N+]1([O-])[C@@H]2CC(OC(=O)[C@H](CO)c3ccccc3)C[C@H]1[C@@H]1O[C@@H]12` (stereo not given in full), the Potency entry was “inactive”.

Regarding `O=P(O)(O)C(Cl)(Cl)P(=O)(O)O`, the Potency result is “inactive”.

With `Cc1nnc2n1-c1ccc(Cl)cc1C(c1ccccc1)=NC2`, the Potency entry is “inactive”.

`CN1c2ccccc2C(NCCCCCCC(=O)O)c2ccc(Cl)cc2S1(=O)=O` (stereo not given): the Potency entry was “inactive”.

Turning to `CC(N)Cc1ccc2c(c1)OCO2` (stereo not given), the Potency entry is “inactive”.

Consider `Oc1cccc[c]1[Hg][Cl]`, for which the Potency result was “inactive”.

Consider `NCC[C@H](O)C(=O)N[C@@H]1C[C@H](N)[C@@H](O[C@H]2O[C@H](CN)[C@@H](O)[C@H](O)[C@H]2N)[C@H](O[C@@H]2O[C@H](CO)[C@@H](O)[C@H]2O)[C@H]1O`, for which the Potency entry was “inactive”.

Take `CCCCNCC(O)c1ccc(O)cc1` (stereo not given): the Potency entry is “inactive”.

For the compound `O=C1C(I)=CC(=C(c2cc(I)c(O)c(I)c2)c2ccccc2C(=O)O)C=C1I`, the Potency entry was “inactive”.

Turning to `Cc1nnc2n1-c1sc(Br)cc1C(c1ccccc1Cl)=NC2`, the Potency result is “inactive”.

In the case of `CC(=O)OO`, the Potency entry was “inactive”.

`C[C@H]1[C@H]2Cc3ccc(O)cc3[C@]1(C)CCN2CCc1ccccc1`: the Potency result was “inactive”.

For `O=S(=O)(O)c1cc(O)ccc1O`, the Potency entry was “inactive”.

Consider `Cc1cc(C(C)(C)c2ccc(O)c(C)c2)ccc1O`, for which the Potency result was “inactive”.

Regarding `Clc1ccc(C(Cn2ccnc2)OCc2csc3c(Cl)cccc23)c(Cl)c1` (stereo not given), the Potency result was “inactive”.

Turning to `C[C@@H]([C@H](O)c1ccccc1)N(C)C`, the Potency entry is “inactive”.

On to `CCCSc1cc(OC)c(CCN)cc1OC`, for which the Potency result was “inactive”.

Turning to `CC(C)C[C@H](CN)CC(=O)O`, the Potency result is “inactive”.

As to `COc1ccc2c3c1O[C@H]1[C@@H](O)C=C[C@H]4[C@@H](C2)NCC[C@@]341`, the Potency result is “inactive”.

Regarding `COC(=O)[C@@H]1[C@H]2CC[C@@H](C[C@H]1OC(=O)c1ccccc1)N2C`, the Potency entry is “inactive”.

With `O=C1CN(O)C(c2ccccc2)=c2cc(Cl)ccc2=N1`, the Potency entry is “inactive”.
